Source: PubChem BioAssay (NCATS)
Inconclusive results are not listed. Unmarked numbers belong to inactive results. Activity calls are given as the source filed them. Calls follow the shape of the dose curve; as a rule, active = well fitted inhibition curve with a large enough effect; inconclusive = small, poorly fitted or top-dose-only effect; inactive = flat fitted curve, though single readings scatter.

Test system: Zika virus NS2B-NS3 protease (linked construct)
Test: Confirmatory screen NINDS AMC qHTS for Zika virus inhibitors (AID 1347152); also: nearly all actives have a fitted effect of over 70% in size;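 as to activity change, negative = inhibition: AMC fluorescence gain from cleaved Bz-Nle-KRR-AMC substrate over 15 min; top concentration of the series differs between compounds; 0% = no-inhibitor control and -100% = no-enzyme control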
Conditions: Purified linked NS2B-NS3, AMC substrate fluorescence; series mostly up to 56.6 µM; activity change, negative = inhibition: at the top concentration
Description: Assay Submitters (PI): Avindra Nath, Ph.D., National Institute of Neurological Disorders and Stroke (NINDS), Bethesda, MD Radhakrishnan Padmanabhan, Ph.D., Georgetown University (GU), Washington D.C. Zika Virus causes congenital defects, including microcephaly and is associated with Guillain-Barre syndrome, eningoencephalitis and myelitis in infected adult. […] Using a target-based approach, we hope to establish a screening paradigm to uncover novel, cell-active NS2B-NS3 protease (Zika Virus) specific inhibitors from NCATS' collection of small molecules using qHTS. […] Four assay panel was created to identify potential Zika Virus inhibitors. Namely, (1) GU unlinked NS2B-NS3 AMC tagged protease qHTS, (2) GU unlinked NS2B-NS3 Rhodamine tagged protease qHTS, (3) NINDS linked NS2B-NS3 AMC tagged protease qHTS, (4) NINDS linked NS2B-NS3 Rhodamine tagged protease qHTS. Active compounds were re-acquired and re-screened to confirm inhibition. Inhibitors were further screened against various confirmatory and counterscreens in dose response format. Early Translation Branch (ETB) National Center for Advancing Translational Sciences (NCATS), Rockville, MD National Institute of Health (NIH), Bethesda, Maryland
Materials: For the linked assay, Nath lab (NINDS) provided the purified linked NS2B-NS3 protease which is consists of hydrophilic domain of NS2B linked to the NS3 protease domain by a flexible (-[…]-) linker. Control compound aprotinin is obtained from Thermo Scientific (#78432; Waltham, Massachusetts). NS2B-NS3 AMC substrate (Bz-Nle-Lys-Arg-Arg-AMC; Nle-KRR-AMC) purchased from Bachem (#I-1995; Torrance, CA). Ac-VKTGKR-AMC purchased from Genscript or Bachem, Ac-FAAGKR-AMC purchased from Genscript, Ac-GLVKRR-AMC purchased from Genscript, Ac-LKKR-AMC purchased from Genscript. NINDS AMC linked NS2B-NS3 protease qHTS protocol: Briefly, 3 microL of Zika virus linked NS2B-NS3 protease (1 nM for linked final concentration), in assay buffer (10 mM Tris-HCl pH 8.0 with 0.01% Tween 20) was dispensed into a 1,536-well solid-bottom black plate (Greiner Bio One, Monroe, NC). Twenty-three nL of compounds (final concentration range 7.28 nM to 114 microM) or control Aprotinin (final concentration range 3.47 nM to 114 microM) were transferred via Wako Pin-tool (Wako Automation, Richmond, VA). Samples were incubated (room temperature, protected from light) for 15 minutes followed by a 1 microL AMC substrate addition of (final concentration of 10 microM; Km = 18.3 µM). Plates were then read immediately on a ViewLux High-throughput CCD imager (PerkinElmer, Waltham, MA) equipped with standard UV fluorescence optics (340(30) nm excitation, 450(20) nm emission) then incubated (room temperature, protected from light) for 15 minutes (~20% conversion). The change in fluorescence intensity over the 15-minute reaction period was normalized against no-inhibitor and no-enzyme controls and the resulting percent inhibition data were fitted to a 4-parameter Hill equation. Aprotinin was used as the intraplate control.
Potency is read from the fitted curve at half-maximal effect.

Row | SMILES | Potency | activity change, negative = inhibition
1 | CC(C)c1onc(-c2c(Cl)cccc2Cl)c1COc1ccc(C=Cc2cccc(C(=O)O)c2)c(Cl)c1 | 24.1 µM (active) | –
2 | CCCCOCCOc1nc(-c2ccc(C(=O)O)c(F)c2)sc1C | 19.2 µM (active) | –
3 | CCCCC[C@H](O)C=C[C@H]1[C@H](O)CC(=O)[C@H]1CCCCCCC(=O)O | – | 11.7%
4 | Cc1nc(C(=O)NCC(=O)O)c(O)c2ccc(Oc3ccccc3)cc12 | 21.5 µM (active) | –
5 | COc1ccc(-c2ccc3ncc4c(c3c2)n(-c2ccc(N3CCNCC3)c(C(F)(F)F)c2)c(=O)n4C)cn1 | – | -9% [at 5.51 µM]
6 | O=C(Nc1ccccc1)Nc1ccc(-c2ccc(C(=O)[C@H]3CCC[C@H]3C(=O)O)cc2)cc1 | 24.1 µM (active) | –
7 | COc1cc(Nc2nc3ccccc3nc2NS(=O)(=O)c2ccc(NC(=O)c3ccc(C)c(OC)c3)cc2)cc(OC)c1 | 6.98 µM (active) | –
8 | CCOC(=O)[C@H](CCc1ccccc1)N[C@@H](C)C(=O)N1CCCC1C(=O)O (some centres not stated) | – | -8.3%
9 | N#CC1(c2cccc(C(=O)Nc3cc(Oc4ccc5nc(NC(=O)C6CC6)sc5n4)ccc3F)c2Cl)CC1 | – | 9.18%
10 | Fc1ccc(C(c2ccc(F)cc2)N2CCN(CC=Cc3ccccc3)CC2)cc1 | – | -5.36%
11 | O=C(Nc1cccc2c(=O)cc(-c3nn[nH]n3)oc12)c1ccc(OCCCCc2ccccc2)cc1 | 5.41 µM (active) | –
12 | O=C1Nc2ccc(I)cc2C1=Cc1cc(Br)c(O)c(Br)c1 | – | -4.68%
13 | O=C(O)Cc1cccc(OCCCN(Cc2cccc(C(F)(F)F)c2Cl)CC(c2ccccc2)c2ccccc2)c1 | 19.2 µM (active) | –
14 | CC[C@H](C)n1cc(C)c2c(C(=O)NCc3c(C)cc(C)[nH]c3=O)cc(-c3ccc(N4CCNCC4)nc3)cc21 | 27.1 µM (active) | –
15 | c1cc(OCCN2CCCCC2)cc(-c2n[nH]c3ccc(-c4ncn[nH]4)cc23)c1 | 24.1 µM (active) | –
16 | N#CC(c1ccc(Cl)cc1)c1c(Cl)cc(-n2ncc(=O)[nH]c2=O)cc1Cl (configuration not stated) | 21.5 µM (active) | –
17 | COc1cc(Cl)cn2c(-c3cccc(NC4CNC4)n3)cnc12 | 27.1 µM (active) | –
